Source: PubChem
aSyn UTR act – Activators via SNCA 5'UTR binding, MLPCN; alpha-synuclein 5'UTR reporter, activators screen; activity score, % (tested at 7.5 µM), hits read low; actives 7.1% (n = 300,000); in the data active = activity score below about -60%
Starred values were filed as active, the others as inactive. Not all results are given here.

SMILES | aSyn UTR act
O=c1oc2cc(O)c(Cl)cc2c2ccccc12 | -88*
Fc1ccc(N2Cc3ccsc3C=N2)cc1 | -64*
COc1ccc(C2CC(c3ccc(Br)cc3)=NN2C(=S)Nc2ccccc2)cc1 (stereo not drawn) | -78*
Cc1ccc2nc(NNC(=O)c3ccc(S(=O)(=O)N4CCc5ccccc5C4)cc3)sc2c1 | 96
Cc1ccc(NC(=O)Nc2cccs2)cc1 | -130*
O=C(c1ccco1)N1CCc2ccccc21 | -97*
O=C(c1cnn2c1NC(c1ccco1)CC2C(F)(F)F)N1CCN(c2cccc(Cl)c2)CC1 (stereo not drawn) | -71*
COc1ccccc1Nc1ncnc2c1c(C)c(C)n2CCO | -103*
O=C(CSc1nnc(-c2ccccc2Cl)o1)N1CCOCC1 | -124*
Cc1ccc(NCCC(=O)c2cccs2)cc1 | -164*
O=C(COc1ccccc1F)Nc1ccc2c(c1)OCCO2 | -75*
O=[N+]([O-])c1ccc(O)c(/C=N/Nc2ccccc2Cl)c1 | -85*
N/C(=N\OC(=O)COc1ccccc1Cl)c1ccc(Cl)cc1 | -90*
O=C(Nc1nc2ccc(S(=O)(=O)N3CCCC3)cc2s1)C1CCCCC1 | 72
CCS(=O)(=O)N1Cc2ccccc2CC1C(=O)Nc1ccc(F)c(F)c1 (stereo not drawn) | -88*
CCSc1cnn(-c2ccccc2)c(=O)c1Cl | -92*
CC1(C)CN=C(N(Cc2ccccc2)C(=O)Nc2ccccc2)S1 | -154*
O=C(Nc1ccc(Cl)cc1)C1C2CCCCC21 (stereo not drawn) | -150*
CC(C)(C)C1CCc2c(sc(NC(=O)c3ccncc3)c2C(N)=O)C1 (stereo not drawn) | -131*
COc1ccc(NC(=O)c2cc3c(=O)n(C)c4ccccc4c3n2C)cc1Cl | -72*
O=C(CSc1nc2ncccc2[nH]1)c1ccc2c(c1)OCO2 | -86*
CCCCc1nc2cc(C(=O)N3CCCC3)ccc2o1 | -90*
O=C(O)c1cc(N/N=C/C=C/c2ccccc2)ccc1Cl | -179*
O=C1/C(=N\S(=O)(=O)c2cccs2)C([n+]2ccc(CCCc3ccccc3)cc2)=C([O-])c2ccccc21 | 91
O=C(Nc1ccc2c(c1)OCO2)c1cc(C2CC2)on1 | -148*
SMILES | aSyn UTR act
COc1cc2c(C)nc3c(cnn3-c3ccccc3)c2cc1OC | -240*
O=C(/C=C/c1ccccc1)OCc1cncs1 | -103*
COc1ccc2nc(-c3ccc(Cl)cc3)cc(C(=O)O)c2c1 | -72*
Cc1ccsc1C(=O)N/N=C/c1ccc2c(c1)OCO2 | -99*
Cc1ccc(Cn2cc(-c3ccccc3)nn2)cc1 | -124*
Cc1nnc(NC(=O)c2ccc3c(c2)OCO3)s1 | -150*
COc1cccc(NC(=O)C2COc3ccccc3O2)c1 (stereo not drawn) | -201*
O=C(Nc1ccc(Cl)c(Cl)c1)Nc1ccccc1O | -105*
CCOC(=O)c1nc(NNC(=O)c2ccc([N+](=O)[O-])cc2)sc1C | 62
CC1CCN(C(=O)c2ccc(S(=O)(=O)Cc3ccccc3F)c([N+](=O)[O-])c2)CC1 | -71*
O=C(NCCc1ccccc1)c1c(F)cccc1F | -115*
O=C(NCCc1c[nH]c2ccccc12)c1ccc(F)cc1F | -145*
CN(C)S(=O)(=O)c1ccc(C(=O)NCCOc2ccccc2)cc1 | -106*
COc1ccccc1-c1cc(C(=O)NC(C)C)no1 | -265*
Cc1ccc(N2CCN(C(=O)c3cn(CC4CCCCC4)nn3)C(C)C2)cc1 (stereo not drawn) | -154*
CCOC(=O)c1ccc(N2CN(CC)CNC2=S)cc1 | 64
COC(=O)c1c(NC(=O)c2ccccc2[N+](=O)[O-])sc2c1CC(C)(C)NC2(C)C | -70*
COc1cccc(-c2cc(C(=O)NCC3CCCO3)on2)c1 (stereo not drawn) | -64*
COc1ccc(Cl)cc1C(=O)Nc1cccnc1Cl | -78*
CCn1c(C)nc2cc(C(=O)N/N=C(\C)c3ccccc3O)ccc21 | -143*
Brc1cccc2sc(N3CCCC3)nc12 | -75*
CC(C)(C)C1CCC(OC(=O)CN2CCCCC2)CC1 (stereo not drawn) | -63*
Cc1cccc(N(C)S(=O)(=O)c2ccc(-c3cc(C)no3)s2)c1 | 88
Cc1nc(NC(=O)c2cc3c(s2)CCCCC3)sc1C(=O)N(C)C | -175*
CC(C)OC(=O)CC12CN(C)CC(CC(=O)OC(C)C)(CN(C)C1)C2=O | -98*
SMILES | aSyn UTR act
COc1ccccc1N1CCN(C(=O)c2ccc3[nH]c(C)c(C)c3c2)CC1 | 72
CC1(C)CC(=O)c2sc(NS(=O)(=O)Cc3ccccc3)nc2C1 | -63*
c1ccc(-c2noc(-c3ccc4ccccc4c3)n2)cc1 | 77
O=C(Nc1ccc2oc(-c3ccccc3)nc2c1)c1cc(-n2cnnc2)ccc1Cl | -64*
CCOc1cccc2cc(-c3csc(NC(=O)CCC(=O)NCCN4CCCCC4C)n3)c(=O)oc12 (stereo not drawn) | -135*
C/C(=N\NC(=S)NCc1ccccc1)c1ccccc1F | -70*
COc1cccc(C2=NOC(C(=O)N3CCOCC3)C2)c1 (stereo not drawn) | -101*
COCC(C)Nc1ncnc2c1cnn2-c1ccc(Cl)cc1 (stereo not drawn) | -132*
COc1cccc(-c2nnc(SCc3cccnc3)o2)c1 | -164*
CCCNC(=O)c1cc(-c2ccc(Br)cc2)on1 | -85*
CCOC(=O)Nc1nc(-c2ccc(F)cc2F)cs1 | -148*
COc1ccc(-c2cc(C(=O)NCC(C)C)no2)cc1 | -99*
Cc1cc(=O)oc2cc(NC(=O)c3cccc(F)c3)ccc12 | -152*
N#Cc1c(NC(=O)c2cnn3cccnc23)sc2c1CCCC2 | -99*
CC1Cc2cc(-c3csc(N)n3)ccc2O1 (stereo not drawn) | -95*
O=C(CSc1nc(-c2ccc(F)cc2)cs1)N1CCOCC1 | -119*
Cc1ccc2nc(-c3ccc(NC(=O)COC(=O)c4ccc(=O)[nH]c4)cc3)sc2c1 | -67*
Cc1ccc(C(=O)NC(=S)NCC2CCCO2)cc1 (stereo not drawn) | -147*
O=C(NC(=S)Nc1ccc(N2CCOCC2)cc1)c1cccs1 | -126*
COc1cc(/C=C/C(=O)c2ccc3c(c2)OCCO3)cc(Br)c1OCC(=O)N(C)C | -819*
CNC(=O)NC(=O)C(C)OC(=O)c1c2c(nc3ccccc13)/C(=C/c1cccs1)CC2 (stereo not drawn) | -143*
Nc1nn(-c2ccccc2)nc1C(=O)OCc1ccccc1 | -63*
CC(=O)c1cccc(NC(=O)c2ccc3c(Cl)c4c(nc3c2)CCCC4)c1 | -83*
COc1ccsc1NC(=O)OCc1ccc(Cl)cc1 | -69*
CC12COC3(C(=O)Nc4ccc5ccccc5c4)CC1CCC32C (stereo not drawn) | -144*
SMILES | aSyn UTR act
O=C(N/N=C/c1ccccc1Cl)c1cccc(F)c1 | -138*
Cc1ccc2nc(N(CCN3CCOCC3)C(=O)CCS(=O)(=O)c3ccccc3)sc2c1 | -93*
O=C(CNC(=O)c1ccccc1)OC1CCCCC1 | -98*
O=C(NNC(=O)c1ccc(O)cc1O)c1ccc(Cl)cc1 | -72*
COc1ccc2cc(/C(C)=N/NC(=O)C3CC3)ccc2c1 | -135*
COc1cc(/C=N/NC(=O)Nc2cccc3nsnc23)cc(OC)c1OC | -89*
Cc1nc(S(=O)(=O)N(C)c2ccccc2)c(C#N)c(C)c1Cl | -77*
O=C(Nc1ccc(NC(=O)c2cccs2)cc1)c1ccco1 | -232*
Cc1ccc(Cl)c2sc(NC(=O)C3=COCCO3)nc12 | -79*
C/C(Cn1nnc([N+](=O)[O-])n1)=N\NC(=O)c1ccccc1 | -73*
CC1CC(C)CN(CCCNC(=O)c2ccc3nc(N4CCCCC4)sc3c2)C1 (stereo not drawn) | -273*
O=[N+]([O-])c1ccc(O)c(/C=N/n2cnc3ccccc32)c1 | -67*
CCC(=O)NC(c1ccc(C)cc1)c1ccc2cccnc2c1O (stereo not drawn) | 81
Cc1cnc(NC(=O)C2CCC(C(C)(C)C)CC2)s1 (stereo not drawn) | -64*
CCn1c(NC(=S)Nc2ccccc2)nc2ccccc21 | -106*
